Only a selection was taken, and hits are over-represented in it overall.
TDP1 inh = qHTS Assay for Inhibitors of Tyrosyl-DNA Phosphodiesterase (TDP1); AID 485290, 2010; hit rate 0.28% among 350,000; recombinant TDP1, AlphaScreen DNA substrate cleavage; Tyrosyl-DNA phosphodiesterase 1 (Homo sapiens), Q9NUW8; Potency, µM (doses to about 130 µM), for inactives: at the top dose activity change, negative = inhibition, actives largely listed as inhibitors; further: nearly all actives have a fitted effect of over 40% in size
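Steps: enzyme plus compound, 15 min RT; add biotin/phosphotyrosine-FITC oligonucleotide (15 nM final), react 5 min; add donor/acceptor beads (10 ug/ml final), 10 min; read AlphaScreen. Tdp1 at 1 nM final.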
BLM inh = qHTS Assay for Inhibitors of Bloom's syndrome helicase (BLM); recombinant BLM DNA unwinding, fluorescence dequenching; Potency, µM (highest dose often 56.1 µM), without a hit: top-dose activity change, negative = inhibition, hits mostly inhibitors; hit rate 0.2% among 350,000; AID 2528, 2010;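 further: plate controls were vehicle for no effect and no enzyme for full effect; nearly all actives have a fitted effect of over 35% in size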
KDM4E inh = qHTS Assay for Inhibitors of Human Jumonji Domain Containing 2E (JMJD2E) | hit rate 1.6% among 230,000 | Potency, µM (top dose mostly 57.1 µM), for the others: top-dose activity change, negative = inhibition, actives largely listed as inhibitors | JMJD2E catalytic domain, FDH-coupled NADH fluorescence (FDH is formaldehyde dehydrogenase) | AID 2147, 2009 | Lysine-specific demethylase 4E (Homo sapiens), B2RXH2; active means well fitted inhibition curve with a large enough effect, not every such curve was filed as active; inconclusive means small, poorly fitted or top-dose-only effect, or another doubt; inactive means no such curve, though single readings can be large or run the other way;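 further: 0% = wells with enzyme and -100% = buffer wells without enzyme; nearly all actives have a fitted effect of over 50% in size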
APEX1 inh = qHTS Assay for Inhibitors of the Human Apurinic/apyrimidinic Endonuclease 1 (APE1); DNA repair nuclease/redox regulator APEX1 (Homo sapiens), P27695; hit rate 0.35% among 350,000; recombinant APE1, TAMRA/BHQ-2 abasic DNA cleavage fluorescence; Potency, µM (top dose mostly 65.8 µM), inactives show top-dose activity change, negative = inhibition, most hits filed as inhibitors;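 further: plate controls were vehicle for no effect and reference inhibitor for full effect; nearly all actives have a fitted effect of over 55% in size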
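Measures dequenching upon AP-site incision of a 5'-TAMRA/3'-BHQ-2 THF-containing duplex, 50 nM; human APE1 0.75 nM after 15 min room-temperature exposure to compound; kinetic three-point read at one-minute spacing.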
RECQ1 inh = qHTS Assay for Inhibitors of RecQ-Like Dna Helicase 1 (RECQ1) | hit rate 0.54% among 240,000 | RECQ1 DNA unwinding, red fluorescence kinetic read | Potency, µM (doses to about 57.3 µM), inactives show at the highest dose activity, negative = inhibition, hits mostly inhibitors | ATP-dependent DNA helicase Q1 (Homo sapiens), P46063;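 further: plate controls were vehicle for no effect and no enzyme for full effect; nearly all actives have a fitted effect of over 30% in size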
Target sequence (P46063 whole entry, looked up): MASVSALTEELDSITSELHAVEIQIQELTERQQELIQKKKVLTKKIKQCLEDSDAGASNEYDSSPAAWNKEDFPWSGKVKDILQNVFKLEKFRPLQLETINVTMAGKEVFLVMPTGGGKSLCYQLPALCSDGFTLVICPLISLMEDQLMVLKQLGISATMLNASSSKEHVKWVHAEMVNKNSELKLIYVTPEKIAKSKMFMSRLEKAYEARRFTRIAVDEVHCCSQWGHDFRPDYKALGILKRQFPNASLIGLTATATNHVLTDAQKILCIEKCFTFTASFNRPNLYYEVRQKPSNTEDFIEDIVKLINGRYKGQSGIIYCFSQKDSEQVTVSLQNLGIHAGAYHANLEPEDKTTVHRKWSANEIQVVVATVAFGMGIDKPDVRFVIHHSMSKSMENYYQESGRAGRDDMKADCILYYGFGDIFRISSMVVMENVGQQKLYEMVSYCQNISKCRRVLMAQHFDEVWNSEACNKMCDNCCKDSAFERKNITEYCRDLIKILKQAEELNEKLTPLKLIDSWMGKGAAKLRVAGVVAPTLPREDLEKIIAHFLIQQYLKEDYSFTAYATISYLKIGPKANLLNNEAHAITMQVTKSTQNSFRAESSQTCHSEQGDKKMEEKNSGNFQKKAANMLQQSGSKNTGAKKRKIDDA
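50 nM RECQ1T1 preincubated 15 min with compound in Tris pH 8.0 buffer with MgCl2, DTT, Tween-20 and 2.5 ug/ml poly(dI-dC); started with 200 nM TAMRA/BHQ-2 forked duplex and 2 mM ATP. Unwinding read as fluorescence (525/598 nm), two reads 2 h apart.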
GCN5L2 inh = qHTS Assay for Inhibitors of GCN5L2; Histone acetyltransferase KAT2A (Homo sapiens), Q92830; GCN5L2 HAT assay, ThioGlo1 CoA-SH fluorescence; Potency, µM (series often up to 58.9 µM), for the others: at the highest dose activity change, negative = inhibition, most hits filed as inhibitors; hit rate 0.21% among 390,000; AID 504327, 2011
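Compounds, pin-transferred from DMSO stocks, meet 20nM GCN5L2 for 15 min before the reaction begins with H3(1-25) peptide (75uM) and acetyl-CoA (70uM). Thiol-reactive ThioGlo1 reports CoA release over 20 min at room temperature.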
* = called active by the depositor; i = inactive; ? = inconclusive; . = no result shown; ! = a repeat was not active; [ ] = another dose, or the depositor's remark. Unless noted, the call rests on the fitted dose curve; in most records, active means well fitted curve in the direction sought with a large enough effect; inconclusive means small, poorly fitted or top-dose-only effect, or another doubt; inactive means no such curve, though single readings can be large; an effect the other way counts as inactive or inconclusive. Unless noted, on the % scale 0 is the no-effect control and ±100 the full control effect; potency means the concentration at half of the fitted maximal effect.

SMILES	TDP1 inh	BLM inh	KDM4E inh	APEX1 inh	RECQ1 inh	GCN5L2 inh
N#C/C(=C\c1ccc(-c2ccc(Cl)c(C(=O)O)c2)o1)c1nc2ccccc2[nH]1	.	?	.	27µM*	.	-24%
CCc1cc(=S)n2c([nH]c3ccccc32)c1C#N	3%	3%	?	8%	i	28µM*
N#CN1CCC(NC(=O)c2ccc(C(F)(F)F)cc2)CC1	1%	.	.	.	.	.
COC(=O)N/N=C/c1cc(C)n(-c2ccc(Br)cc2)c1C	5%	-4%	25µM*	4%	i	-2%
CCc1ccccc1-n1c(-c2ccncc2)n[nH]c1=S	0%	5%	4%	32µM*	4%	-13%
N[C@@H](CCS(=O)O)C(=O)O	-4%	.	.	-1%	i	5%
CC(C)CN(CC(C)C)c1nc(N)c(C#N)c(CC#N)c1C#N	5%	-8%	?	12%	28µM*	0%
COc1ccc(OC)c(CCNC(=O)Cn2sc3nc(C)cc(C)c3c2=O)c1	12%	3%	28µM*	?	-10%	?
CCOC(=O)c1ccc(S(=O)(=O)N2CCN(CCC#N)CC2)cc1	3%	0%	5%	5%	-5%	-30%
O=S(=O)(Nc1cccc2ccccc12)c1cccc2ccccc12	1%	.	.	.	.	.
CC(C)C[C@H](N)C(=O)N[C@H](C(=O)N[C@@H](CCCN=C(N)N)C(=O)N[C@H](CS)C(=O)NCC(=O)N[C@@H](CCCCN)C(=O)N[C@@H](Cc1cnc[nH]1)C(=O)N[C@@H](CO)C(=O)N[C@@H](CCCN=C(N)N)C(=O)O)C(C)C	10%	4%	.	-2%	-7%	3%
OCCN1CCN(Cc2cc(Cl)c3cccnc3c2O)CC1	12%	0%	22µM*	3%	1%	-6%
O=C(CCc1nnc2ccc(NCc3ccco3)nn12)Nc1ccccn1	25µM*	-12%	.	7%	.	-5%
O=C(Oc1c(CN2CCOCC2)cc(Cl)c2cccnc12)c1cccs1	8%	-11%	25µM*	-5%	-11%	-2%
COc1cc(/C=N/NC(=O)CSc2ccccn2)ccc1O	3%	-1%	0%	1%	1%	-8%
O=c1nc2ccccc2c2n1CC(CN1CCN(c3ccccc3)CC1)N2 (stereo unspecified)	6%	.	.	1%	-6%	-5%
O=C(N/N=C/c1cc(Br)ccc1O)c1cccc(N2CCCC2=O)c1	0%	-1%	28µM*	0%	1%	-4%
CN1CCN(c2ncc3nc(-c4ccc(Cl)cc4)c(=O)n(CCC#N)c3n2)CC1	.	-2%	.	15%	-7%	?
CCCCCCCC/C=C\CCCCCCCC(=O)O	6%	?	6%	?	-6%	32µM*!
S=C1NC2(CCCCC2)NN1c1ccccc1	8%	-3%	?	-7%	-2%	18µM*
CCCCOP(=O)(c1ccc(N(C)C)cc1)C(O)c1ccncc1 (stereo unspecified)	0%	-1%	22µM*	2%	-3%	1%
CC(C)(C)n1ncc2c(=O)n(Cc3ccc(C#N)cc3)cnc21	.	.	.	2%	.	.
COc1ccc(-c2nc3oc4cc(OC)ccc4c(=O)c3c(=O)n2Cc2ccco2)cc1	8%	-12%	?	-4%	-14%	-17%
CC(C)CSC1=NSC2=NC(=O)/C(=C\c3coc4ccccc4c3=O)C(=N)N12	9%	-24%	?	1%	?	?
CC(C)=CCc1c(O)cc2oc3c(CC=C(C)C)c(O)c(O)c(CC=C(C)C)c3c(=O)c2c1O	.	?	28µM*	?	i	-25%
SMILES	TDP1 inh	BLM inh	KDM4E inh	APEX1 inh	RECQ1 inh	GCN5L2 inh
CC1=NN(c2ccc(C(=O)O)cc2)C(=O)/C1=C/c1ccc(-c2ccccc2F)o1	.	1%	.	-2%	.	0%
CCOC(=O)N1CCN(Cc2nc3cc(NC(=O)C(C)C)ccc3n2C(C)C)CC1	1%	-4%	.	.	.	-3%
COc1ccc(-c2nnc(SCCOc3ccccc3C)o2)cc1OC	6%	-3%	.	.	.	-6%
CC(=O)Nc1ccc(S(=O)(=O)N2CCN(S(=O)(=O)c3c(F)cccc3F)CC2)cc1	0%	.	.	.	.	.
Cc1ccc(NS(=O)(=O)c2cc3c(cc2-c2ccco2)NC(=O)CO3)cc1C	0%	.	.	.	.	.
Cc1ccc(C)c(S(=O)(=O)NCc2ccncc2)c1	2%	1%	4%	-3%	i	3.2µM*
COC1=C(OC)C(=O)c2ccccc2C1=O	.	.	11µM*	-5%	-11%	0%
COc1cccc(/C=N/NC(=O)CC2C(=O)NN=C2C)c1O (stereo unspecified)	5%	-2%	8.9µM*	2%	-8%	0%
CC(=O)N1CCOc2cc(S(=O)(=O)Nc3c(C)cccc3C(C)C)c(Cl)cc21	8.9µM*	-5%	.	15%	.	-5%
CC(C)(C)n1ncc2c(=O)n(Cc3ccc(Cl)cc3C(F)(F)F)cnc21	.	.	.	-3%	.	.
Cc1ccc(S(=O)(=O)N(C(=O)c2ccco2)c2cc3sc(=O)oc3c3ccccc23)cc1	11%	-7%	14µM*	-4%	i	?
CC(=O)c1c(C)c(C)c2n1CCn1c(C)ccc1-2	6%	-12%	22µM*	-4%	-4%	-2%
Cn1c2cc(S(C)=O)sc2c2cnn(Cc3cccc(O)c3)c(=O)c21 (stereo unspecified)	1%	.	.	.	.	.
COc1cc2ccccc2cc1C(=O)NC(=S)Nc1ccc(C(=O)O)cc1	50µM*	-6%	.	25%	.	-19%
CCN1C(=O)CS/C1=N\S(=O)(=O)c1ccccc1	0%	-4%	10%	-1%	-8%	3%
Cc1oc2ccc(O)c(CN3CCCCCC3)c2c1C(=O)Nc1cccc(C(F)(F)F)c1	1%	-1%	.	.	.	-3%
COc1ccc(CC(=O)NCC(c2cccs2)S(=O)(=O)c2ccc(Cl)cc2)cc1 (stereo unspecified)	?	-2%	.	.	.	-26%
COc1ccc(NS(=O)(=O)c2ccc3[nH]c4c(c3c2)CCCCC4)cc1	3%	-4%	.	.	.	-2%
